The text below walks through data of PubChem BioAssay (NCATS).

The target in assay [1] is Cellular tumor antigen p53 (Homo sapiens) (UniProt P04637). The experiment in a line: Primary qHTS for small molecule compounds that upregulate eGFP-tagged delta133p53alpha (in N-terminal) cells. (AID 2060322).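 Further: series mostly up to about 56 µM; 0% = DMSO vehicle and 100% = reference activator; nearly all actives have a fitted effect of over 75% in size.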 The conditions noted are these: NCI-H358 eGFP-delta133p53alpha fluorescence, 24 h; activation: stronger effect = higher value. The gist of the method: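 NCI-H358 cells pre-induced 24 h with 10 ng/ml doxycycline to express N-terminal eGFP-delta133p53alpha, then dosed 24 h at 37C without doxycycline; fixed, Hoechst-stained, GFP intensity by laser scanning cytometry, normalized to DMSO (0%) and 57.5 uM 5-azacytidine (100%).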

Assay [2] shares this target. Nature of the assay: Primary qHTS for small molecule compounds that upregulate eGFP-tagged delta133p53alpha (in C-terminal) cells. (AID 2060324).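 Further: 0% = DMSO wells and 100% = 57.5 µM 5-azacytidine.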 The gist of the method:
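NCI-H358 cells pre-induced 24 h with 100 ng/ml doxycycline to express delta133p53alpha-eGFP, then dosed in doxycycline-free medium for 24 h at 37C. Fixed, Hoechst-stained; GFP intensity by laser scanning cytometry, normalized to DMSO wells.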

For assay [3], the target named is Aldehyde dehydrogenase, mitochondrial (Homo sapiens) (UniProt P05091). Nature of the assay: qHTS for Inhibitors of the Aldehyde Dehydrogenase Family (ALDH2) Validation screens (AID 2061302; active means well fitted inhibition curve with a large enough effect; title and protocol of this record describe different tests;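 further: plate controls were DMSO vehicle for no effect and maximal DPI positive control response for full effect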).
The target is the same in assay [4]. Nature of the assay: qHTS for Inhibitors of the Aldehyde Dehydrogenase Family (ALDH2) Primary screen (AID 2061308).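 Further: plate controls were vehicle for no effect and reference inhibitor for full effect; nearly all actives have a fitted effect of over 55% in size.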 For orientation: In qHTS, concentration-response curves come from the screen itself.
For assay [5], the target named is Retinaldehyde dehydrogenase 3 (Homo sapiens) (UniProt P47895). Nature of the assay: qHTS for Inhibitors of the Aldehyde Dehydrogenase Family (ALDH1A3) Validation screen (AID 2061312). Further: on the % scale 0 is the no-effect control and ±100 the full control effect; nearly all actives have a fitted effect of over 45% in size.
For assay [6] the target is unchanged. Nature of the assay: qHTS for Inhibitors of the Aldehyde Dehydrogenase Family (ALDH1A3) Primary screen (AID 2061315).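 Further: plate controls were DMSO vehicle for no effect and reference inhibitor for full effect.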
Assay [7] is described as follows: BET inhibitor-based combinations targeting novel dependencies in MECOM-rearranged (r) AML: HNT-34 cell line (AID 2202234).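 Further: plate controls were vehicle wells for no effect and cell-free wells for full effect; nearly all actives have a fitted effect of over 35% in size.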 The essentials:
(§1)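 Luminescent ATP readout (CellTiter-Glo, 15 min at room temperature) after 48 hr drug exposure gave viability. Dose-response curves, normalized to DMSO and empty-well controls, were summarized as area under the curve and its mean-centred Z-score.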

Assay [8] in a line: BET inhibitor-based combinations targeting novel dependencies in MECOM-rearranged (r) AML: AML-191 cell line (AID 2202236;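 further: plate controls were vehicle wells for no effect and wells without cells for full effect; nearly all actives have a fitted effect of over 35% in size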). The gist of the method: (§2)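 Luminescent ATP readout (CellTiter-Glo) after 48 hr drug exposure gives viability. Curves span 11 concentrations and are normalized to DMSO and empty wells. Activity is reported as area under the curve and its Z-transform within each cell line.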

The nature of assay [9]: BET inhibitor-based combinations targeting novel dependencies in MECOM-rearranged (r) AML: AML-194 cell line (AID 2202237;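 further: plate controls were vehicle wells for no effect and wells without cells for full effect; nearly all actives have a fitted effect of over 40% in size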). The essentials:
as §2

The nature of assay [10]: BET inhibitor-based combinations targeting novel dependencies in MECOM-rearranged (r) AML: SET-2 cell line (AID 2202231).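 Further: plate controls were DMSO treated cells for no effect and wells without cells for full effect; nearly all actives have a fitted effect of over 35% in size.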 The conditions noted are these: SET-2 AML cells viability, CellTiter-Glo luminescence, 48 h; viability: stronger effect = lower value, series mostly up to about 46 µM. The gist of the method:
as §2
In general terms: In ATP-based viability assays light output follows the ATP content of the culture.

Assay [11] is described as follows: BET inhibitor-based combinations targeting novel dependencies in MECOM-rearranged (r) AML: MV-4-11 cell line (AID 2202233). Further: nearly all actives have a fitted effect of over 45% in size. Further: potency means the concentration at half of the fitted maximal effect. The gist of the method:
as §1

Assay [12] is described as follows: BET inhibitor-based combinations targeting novel dependencies in MECOM-rearranged (r) AML: UCSD-AML1 cell line (AID 2202235).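 Further: series mostly up to about 46 µM; plate controls were DMSO vehicle wells for no effect and blank wells for full effect; nearly all actives have a fitted effect of over 40% in size.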 The essentials: as §1
Assay [13] is described as follows: BET inhibitor-based combinations targeting novel dependencies in MECOM-rearranged (r) AML: OCI-AML3 cell line (AID 2202232).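 Further: series mostly up to about 46 µM; plate controls were DMSO vehicle wells for no effect and wells without cells for full effect; nearly all actives have a fitted effect of over 35% in size.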 The conditions noted are these: Potency: OCI-AML3 viability. The gist of the method:
as §2

Where “and” joins values, the source holds several entries; their conditions need not be identical. Identical values can stand only once. Records with an inconclusive call do not appear. Unmarked numbers belong to inactive results. Calls of active or inactive are those of the source. Unless noted, the call rests on the fitted dose curve; in most records, active means well fitted curve in the direction sought with a large enough effect; inconclusive means small, poorly fitted or top-dose-only effect, or another doubt; inactive means no such curve, though single readings can be large; an effect the other way counts as inactive or inconclusive.

Chain of Cellular tumor antigen p53 (Homo sapiens) (P04637 whole entry, looked up): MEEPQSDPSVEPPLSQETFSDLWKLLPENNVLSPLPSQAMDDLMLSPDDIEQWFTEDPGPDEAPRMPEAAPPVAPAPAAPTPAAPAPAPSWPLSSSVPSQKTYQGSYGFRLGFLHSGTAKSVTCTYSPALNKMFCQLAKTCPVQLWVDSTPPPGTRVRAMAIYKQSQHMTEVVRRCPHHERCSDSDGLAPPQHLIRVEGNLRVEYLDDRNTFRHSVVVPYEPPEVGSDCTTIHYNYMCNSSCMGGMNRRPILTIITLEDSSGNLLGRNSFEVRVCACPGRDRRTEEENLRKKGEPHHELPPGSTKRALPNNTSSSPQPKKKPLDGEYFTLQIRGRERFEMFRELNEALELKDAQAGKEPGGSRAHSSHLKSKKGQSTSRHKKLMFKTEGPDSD

In the case of `O=C(O)CCc1nc(-c2ccccc2)c(-c2ccccc2)o1`, the activation in [1] is -3.34% and -25.4%. For the same compound, the Potency entry in [2], in [3], in [4], in [5] and in assay [6] was “inactive” throughout.
`CCN1CCC[C@H]1CNC(=O)c1cc(S(N)(=O)=O)ccc1OC`: the activation in assay [1] is -14.2% and 19% and 1.55%. Besides, the Potency entry in [2], in [3], in assay [4], in [5] and in [6] was “inactive” throughout.
Take `CC(=O)CCCCn1c(=O)c2c(ncn2C)n(C)c1=O`: the activation in [1] was -15.1% and -0.333% and -11.4%. Moreover, the Potency result in assay [2], in [3], in [4], in assay [5] and in assay [6] was “inactive” each time.
For the compound `O=C(c1ccc2c(c1)OCCO2)N1CCCCC1`, in assay [1], the activation is 8.27%. For the same compound, the Potency entry in assay [2], in assay [3] and in [5] was “inactive” throughout.
As for `CCNc1nc2c(ncn2[C@H]2C[C@H](O)[C@@H](CO)O2)c(=O)[nH]1`, the activation in assay [1] was 9.4% and 5.67%. For the same compound, the Potency entry in assay [2], in assay [3], in assay [4], in assay [5] and in assay [6] was “inactive” throughout.
Regarding `COC(=O)[C@@H]1[C@H]2C[C@H]3c4[nH]c5ccccc5c4CCN3C[C@@H]2CC[C@@H]1O`, the activation in assay [1] is -9.53% and 22.3%. For the same compound, the Potency result in [2], in assay [3], in [4], in assay [6], in assay [7] and in assay [8] was “inactive” in each case. In addition, the Potency entry in [9] is “inactive”.
Regarding `O=C(Nc1ccc2c(c1)CCN(Cc1ncn[nH]1)C2)c1ccccc1-c1ccc(C(F)(F)F)cc1`, in assay [1], the activation is -9.63% and 4.33%. Further, the Potency result in [2], in [3], in [4], in assay [5], in assay [6] and in assay [7] was “inactive” throughout. For the same compound, the Potency result in assay [12] and in assay [8] was “inactive” in each case. Moreover, in [10], the viability (in general, a read-out of living cells in per cent, often relative to untreated cells) is 96.3%. Moreover, the Potency in assay [11] was 14.8 µM (active).
As for `CC(C(O)c1ccc(O)cc1)N1CCC(Cc2ccccc2)CC1` (stereo unspecified), the activation in assay [1] was -5.02% and -1% and -19.5%. Also, the Potency entry in assay [2], in assay [3], in assay [4], in [5] and in assay [6] was “inactive” in each case.
For `Clc1ccc2c(c1)N=C(N1CCNCC1)c1ccccc1N2`, the activation in assay [1] is 11.7% and 30.8%. Moreover, the Potency entry in assay [2], in assay [3], in assay [4], in assay [5] and in assay [6] was “inactive” each time.
Take `CCN(CC)CCNC(=O)c1cc(Cl)c(N)cc1OC`: the activation in assay [1] is -1.69% and -0.477% and 10.5%. For the same compound, the Potency result in assay [2], in assay [3], in assay [4], in assay [5] and in assay [6] was “inactive” in each case.
As to `CCN(CC)CCCCNc1ncc2cc(-c3c(Cl)cccc3Cl)c(NC(=O)NC(C)(C)C)nc2n1`, in assay [1], the activation was -67.6% and 10%. Further, the Potency result in assay [2], in [3], in assay [4], in assay [5] and in assay [6] was “inactive” each time.
`COc1ccccc1N1CCN(CCCNc2cc(=O)n(C)c(=O)n2C)CC1`: the activation in assay [1] is 16.7% and -11.6% and 14.7%. Besides, the Potency result in assay [2], in [3], in assay [4], in assay [5] and in assay [6] was “inactive” in each case.
As to `CC(=O)NC[C@H]1CN(c2ccc(N3CCOCC3)c(F)c2)C(=O)O1`, the activation in [1] was 20.9% and -21.5% and 0.955%. In addition, the Potency entry in [2], in assay [3], in assay [4], in assay [5], in [6] and in [13] was “inactive” in each case. Moreover, the Potency result in [11], in assay [7], in assay [12], in [8] and in assay [9] was “inactive” in each case. Moreover, the viability in assay [10] is 105%.
As for `CN(C)CCCC1(c2ccc(F)cc2)OCc2cc(C#N)ccc21` (stereo unspecified), the activation in assay [1] was 2.08% and 5.36% and -45.1%. Further, the Potency entry in assay [2], in [3], in [4], in assay [5] and in [6] was “inactive” in each case.
Turning to `CC(C)NCC(O)COc1cccc2[nH]ccc12` (stereo unspecified), in assay [1], the activation was -9.6% and -5.67% and -6.98%. Further, the Potency entry in assay [2], in assay [3], in assay [4], in assay [5] and in assay [6] was “inactive” each time.
Turning to `Fc1ccc2[nH]c(CN3CCN(c4ccccn4)CC3)cc2c1`, the activation in [1] is -0.955%. The Potency result in assay [2], in [3], in [4], in [5] and in assay [6] was “inactive” in each case.
For the compound `CNS(=O)(=O)CCc1ccc2[nH]cc(C3CCN(C)CC3)c2c1`, in assay [1], the activation is 13.4% [middle of 4 runs]. In addition, the Potency entry in [2], in [3], in assay [4], in [5] and in [6] was “inactive” each time.
For the compound `CCCNC(=O)NS(=O)(=O)c1ccc(Cl)cc1`, in assay [1], the activation is -9.6% and 2.39% and -46.5%. The Potency entry in assay [2], in assay [3], in assay [4], in [5] and in assay [6] was “inactive” each time.
Take `CS(=O)(=O)c1ccc(-n2nc(C(F)(F)F)cc2-c2ccc(F)cc2)cc1`: in assay [1], the activation is -27.4% and -11.6%. Further, the Potency entry in [2], in assay [3], in assay [4], in assay [5] and in assay [6] was “inactive” throughout.
With `Nc1ncnc2c1c(-c1ccc(Oc3ccccc3)cc1)cn2C1CCCC1`, the activation in assay [1] is -45.6%. In addition, the Potency entry in assay [2], in assay [3], in [4], in assay [5] and in assay [6] was “inactive” each time.
Take `CC(=O)SC1CC2=CC(=O)CC[C@]2(C)C2CC[C@@]3(C)C(CC[C@@]34CCC(=O)O4)C12` (stereo partly specified): the activation in [1] is -47.2%. The Potency entry in [2], in [3] and in assay [5] was “inactive” each time.
